The record followed here is PubChem BioAssay.

Molecules are shown by their SMILES.

Chain of PEG-3 (Q6IN02 whole entry, looked up): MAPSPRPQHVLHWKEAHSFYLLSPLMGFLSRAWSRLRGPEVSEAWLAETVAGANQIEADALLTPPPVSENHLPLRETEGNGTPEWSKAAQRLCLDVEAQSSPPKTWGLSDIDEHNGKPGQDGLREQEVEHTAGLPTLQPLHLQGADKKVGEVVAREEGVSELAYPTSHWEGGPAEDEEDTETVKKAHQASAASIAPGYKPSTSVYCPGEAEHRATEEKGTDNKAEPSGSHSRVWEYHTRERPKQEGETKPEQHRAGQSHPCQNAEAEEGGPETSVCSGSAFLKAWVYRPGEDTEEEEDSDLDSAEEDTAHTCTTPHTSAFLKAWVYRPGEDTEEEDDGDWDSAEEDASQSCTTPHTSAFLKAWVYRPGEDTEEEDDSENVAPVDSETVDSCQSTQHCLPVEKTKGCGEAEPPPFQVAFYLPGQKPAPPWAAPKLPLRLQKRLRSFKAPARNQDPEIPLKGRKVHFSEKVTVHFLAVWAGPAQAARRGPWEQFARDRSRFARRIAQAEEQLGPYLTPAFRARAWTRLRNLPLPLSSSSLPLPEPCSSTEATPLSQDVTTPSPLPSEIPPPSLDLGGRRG

One assay addresses PEG-3 (UniProt Q6IN02). Kind of assay: inhibition of PEG-3 promoter-driven reporter – cell-based, HeLa, luciferase, CREF/GAPDH counter-screen panel, dose response (AID 624167). Conditions: CREF/GAPDH counter-screens; HeLa PEG-Prom luciferase reporter, overnight, run 1, dose range 1, at 100 µM (top of the series) unless noted. Background: A counterscreen serves to expose hits that act by an unwanted route or on another target.
As usually defined, the inhibition is the change of the read-out against control, counted positive when it falls. On to `CCC(=O)NC(c1cccs1)c1cc([N+](=O)[O-])c2cccnc2c1O` (stereo not given), for which the inhibition was 100%.
On the same count and under the same terms, to `Cc1cc(Sc2ncnc(N)c2[N+](=O)[O-])ncn1` belongs 102%.
Still for that read-out and setting: to `Cc1cccc(N2CCN(C(=O)C3CCN(c4ncnc5c4nc4n5CCCCC4)CC3)CC2)c1C` belongs 101%; to `CCCCCCCn1c(=N)n(CC(O)c2ccco2)c2ccccc21` (stereo not given), 101%; to `Cn1cc(CN2CCCC(C(=O)Nc3ccc(-c4cccc(F)c4)cc3)C2)cn1` (stereo not given), 101%.
Still for that read-out and setting: the result for `Cc1ccc(C2(CCNCc3ccc(N(C)C)cc3)CCOC(C(C)C)C2)cc1` (stereo not given) reads 99.6%; that for `CN(CC(=O)Nc1ccc(Cl)c(C(F)(F)F)c1)C(=O)c1cc(-c2ccncc2)nc2ccccc12`, 102%; that for `Cc1cccc(CN2C(=O)[C@H]3Cc4c([nH]c5ccccc45)C(C)(C)N3C2=O)c1`, 97.5%.
As to `COc1cc(C=NO)nc(-c2ccccn2)c1`, the inhibition worked out at 71.9%.
On the same count and under the same terms, the result for `O=C(CCN1C(=O)/C(=C/c2cccs2)SC1=S)N1CCCCC1` reads 96.2%.
The same measure, in the same setting: the result for `COc1ccc(CNCCC(c2ccccc2)c2ccc(OC(C)C)cc2)cc1OC` (stereo not given) reads 101%; that for `CC1(Cc2ccc(Cl)c(Cl)c2)C(=O)Nc2ccc(S(=O)(=O)NC3CCCCC3)cc21` (stereo not given), 92.8%.
Still for that read-out and setting: to `CCCc1nc2oc3c(NCCCN(C)C)ncnc3c2c2c1CCCC2` belongs 102%.
As to `COc1cc(/C=C/[N+](=O)[O-])ccc1OC(=O)/C=C/c1ccc(F)cc1`, the inhibition was -70.5%.
As to `COc1ccc(CN2CCN(C(=O)c3cc(-c4cccnc4)nc4ccc(Cl)cc34)CC2)c(OC)c1OC`, the inhibition amounted to 74.9%.
Still for that read-out and setting: to `CCCCN(C)CCNC(=O)c1cc(-c2cccnc2)nc2ccc(S(=O)(=O)N3CCC(C)CC3)cc12` belongs 100%.
The same measure, in the same setting: the result for `CC(C)NC(=O)NC(=O)COC(=O)c1c2c(nc3ccccc13)CCC2` reads 101%.
The same measure, in the same setting: to `CC(C)CC(NS(=O)(=O)OCC(Cl)(Cl)Cl)c1ccccc1` (stereo not given) belongs 97.2%; to `CS(=O)(=O)c1ccc(C(=O)NCCN2C(=O)S/C(=C\c3cccnc3)C2=O)cc1[N+](=O)[O-]`, 102%.
As to `COC(=O)c1ccc(CNC(=O)Cn2cnc3c(NCc4ccccc4)ncnc32)cc1`, the inhibition worked out at 97.3%.
Still for that read-out and setting: to `CCc1nc(Sc2nnnn2-c2ccccc2)c2c3c(sc2n1)CCCC3` belongs 68.7%.
As to `CN(C)S(=O)(=O)c1cccc(NC(=O)CSc2cccc3cccnc23)c1`, the inhibition amounted to 99.3%.
On the same count and under the same terms, the result for `Cc1nc(N2CCN(S(=O)(=O)c3ccccc3C#N)CC2)c2c(-c3ccccc3)csc2n1` reads -7.38%; that for `C[C@@H](NCCCn1cnc2c(OCc3ccccc3)ncnc21)c1cccc2ccccc12`, 94.9%.
Turning to `CCc1ccc(O)c(CNCCNCc2cc(CC)ccc2O)c1`, the inhibition is 102%.
On the same count and under the same terms, the result for `COC(=O)Cc1[nH]n(-c2nc3ccccc3s2)c(=O)c1C(C)=Nc1ccc(Cl)cc1` reads 88.1%.
Same read-out and setting: to `COc1ccc2sc3cccc(NCCN(C)C)c3c(=O)c2c1` belongs 98%; to `CSc1ccc(CN(C)C(=O)C(Cc2ccccc2)NC(=O)c2ccccc2)cc1` (stereo not given), 101%.
As to `c1cc2c3c(cccc3c1)NC1(CCC3(CC1)Nc1cccc4cccc(c14)N3)N2`, the inhibition was 97.7%.
Same read-out and setting: to `Cc1ccc(-c2nnc(N3CCN(c4ccccn4)CC3)c3ccccc23)cc1` belongs 98%; to `COc1ccc(Nc2oc(COc3ccccc3OC)nc2C#N)cc1`, 69.9%.
Same read-out and setting: the result for `COc1ccccc1N1CCN(C(=O)c2sc3ncnc(N4CCN(c5ccccn5)CC4)c3c2C)CC1` reads 88.3%; that for `COc1ccc(NC(=O)Nc2nc(C(N)C3CCCCC3)cs2)cc1` (stereo not given), 101%.
On the same count and under the same terms, to `COc1cccc(NC(=O)CN(C)C(=O)c2cccnc2Nc2cccc(C(F)(F)F)c2)c1` belongs 102%.
On to `COc1cccc(Nc2nc(C(N)C3CCCCC3)cs2)n1` (stereo not given), for which the inhibition came to 98.9%.
The same measure, in the same setting: the result for `Nc1c(C(=O)Nc2cccc(C(=O)O)c2)sc2nc3c(cc12)CCCC3` reads 92.6%; that for `CCOC(=O)C1=C(COCCN)NC(C)=C(C(=O)OC)C1c1ccccc1Cl` (stereo not given), 98.7%.
As for `COC(=O)C1=C(C)N(Cc2ccccc2)C(=NCc2cccc(Cl)c2)N[C@H]1c1ccccc1`, the inhibition came to 102%.
On the same count and under the same terms, to `COC(=O)c1ccc(Nc2cc(C)nc3ccc(C)cc23)cc1` belongs 98.7%.
On to `OCCN1CCN(C2CCC(c3ccc(F)cc3)c3ccc(F)cc32)CC1` (stereo not given), for which the inhibition was 102%.

The next assay concerns the target PEG-3 (UniProt Q6IN02). Described as above. Conditions: CREF/GAPDH counter-screens; HeLa PEG-Prom luciferase reporter, overnight, run 2, dose range 1, at 100 µM (top of the series) unless noted.
Take `CCC(=O)NC(c1cccs1)c1cc([N+](=O)[O-])c2cccnc2c1O` (stereo not given): the inhibition stood at 101%.
The same measure, in the same setting: to `Cc1cc(Sc2ncnc(N)c2[N+](=O)[O-])ncn1` belongs 102%; to `Cc1cccc(N2CCN(C(=O)C3CCN(c4ncnc5c4nc4n5CCCCC4)CC3)CC2)c1C`, 90.7%.
Same read-out and setting: to `CCCCCCCn1c(=N)n(CC(O)c2ccco2)c2ccccc21` (stereo not given) belongs 99.1%; to `Cn1cc(CN2CCCC(C(=O)Nc3ccc(-c4cccc(F)c4)cc3)C2)cn1` (stereo not given), 102%; to `Cc1ccc(C2(CCNCc3ccc(N(C)C)cc3)CCOC(C(C)C)C2)cc1` (stereo not given), 101%.
The same measure, in the same setting: the result for `CN(CC(=O)Nc1ccc(Cl)c(C(F)(F)F)c1)C(=O)c1cc(-c2ccncc2)nc2ccccc12` reads 98.9%; that for `Cc1cccc(CN2C(=O)[C@H]3Cc4c([nH]c5ccccc45)C(C)(C)N3C2=O)c1`, 101%.
In the case of `COc1cc(C=NO)nc(-c2ccccn2)c1`, the inhibition came to 73.1%.
As to `O=C(CCN1C(=O)/C(=C/c2cccs2)SC1=S)N1CCCCC1`, the inhibition turned out to be 94.3%.
Regarding `COc1ccc(CNCCC(c2ccccc2)c2ccc(OC(C)C)cc2)cc1OC` (stereo not given), the inhibition came to 102%.
Same read-out and setting: to `CC1(Cc2ccc(Cl)c(Cl)c2)C(=O)Nc2ccc(S(=O)(=O)NC3CCCCC3)cc21` (stereo not given) belongs 95.4%; to `CCCc1nc2oc3c(NCCCN(C)C)ncnc3c2c2c1CCCC2`, 101%.
The same measure, in the same setting: the result for `COc1cc(/C=C/[N+](=O)[O-])ccc1OC(=O)/C=C/c1ccc(F)cc1` reads -151%; that for `COc1ccc(CN2CCN(C(=O)c3cc(-c4cccnc4)nc4ccc(Cl)cc34)CC2)c(OC)c1OC`, 83%.
`CCCCN(C)CCNC(=O)c1cc(-c2cccnc2)nc2ccc(S(=O)(=O)N3CCC(C)CC3)cc12`: the inhibition is 96.1%.
Take `CC(C)NC(=O)NC(=O)COC(=O)c1c2c(nc3ccccc13)CCC2`: the inhibition worked out at 93.6%.
Same read-out and setting: to `CC(C)CC(NS(=O)(=O)OCC(Cl)(Cl)Cl)c1ccccc1` (stereo not given) belongs 99.4%; to `CS(=O)(=O)c1ccc(C(=O)NCCN2C(=O)S/C(=C\c3cccnc3)C2=O)cc1[N+](=O)[O-]`, 99.2%.
With `COC(=O)c1ccc(CNC(=O)Cn2cnc3c(NCc4ccccc4)ncnc32)cc1`, the inhibition turned out to be 74.3%.
Same read-out and setting: to `CCc1nc(Sc2nnnn2-c2ccccc2)c2c3c(sc2n1)CCCC3` belongs 91.8%.
Still for that read-out and setting: the result for `CN(C)S(=O)(=O)c1cccc(NC(=O)CSc2cccc3cccnc23)c1` reads 101%; that for `Cc1nc(N2CCN(S(=O)(=O)c3ccccc3C#N)CC2)c2c(-c3ccccc3)csc2n1`, 5.99%; that for `C[C@@H](NCCCn1cnc2c(OCc3ccccc3)ncnc21)c1cccc2ccccc12`, 101%.
Still for that read-out and setting: the result for `CCc1ccc(O)c(CNCCNCc2cc(CC)ccc2O)c1` reads 101%; that for `COC(=O)Cc1[nH]n(-c2nc3ccccc3s2)c(=O)c1C(C)=Nc1ccc(Cl)cc1`, 94.2%; that for `COc1ccc2sc3cccc(NCCN(C)C)c3c(=O)c2c1`, 99.2%.
Take `CSc1ccc(CN(C)C(=O)C(Cc2ccccc2)NC(=O)c2ccccc2)cc1` (stereo not given): the inhibition came out at 96.7%.
Still for that read-out and setting: to `c1cc2c3c(cccc3c1)NC1(CCC3(CC1)Nc1cccc4cccc(c14)N3)N2` belongs 102%; to `Cc1ccc(-c2nnc(N3CCN(c4ccccn4)CC3)c3ccccc23)cc1`, 101%.
The same measure, in the same setting: to `COc1ccc(Nc2oc(COc3ccccc3OC)nc2C#N)cc1` belongs 88.5%.
With `COc1ccccc1N1CCN(C(=O)c2sc3ncnc(N4CCN(c5ccccn5)CC4)c3c2C)CC1`, the inhibition is 93.5%.
Consider `COc1ccc(NC(=O)Nc2nc(C(N)C3CCCCC3)cs2)cc1` (stereo not given), for which the inhibition came out at 99%.
Regarding `COc1cccc(NC(=O)CN(C)C(=O)c2cccnc2Nc2cccc(C(F)(F)F)c2)c1`, the inhibition stood at 102%.
On the same count and under the same terms, to `COc1cccc(Nc2nc(C(N)C3CCCCC3)cs2)n1` (stereo not given) belongs 102%.
Still for that read-out and setting: the result for `Nc1c(C(=O)Nc2cccc(C(=O)O)c2)sc2nc3c(cc12)CCCC3` reads 77.5%; that for `CCOC(=O)C1=C(COCCN)NC(C)=C(C(=O)OC)C1c1ccccc1Cl` (stereo not given), 100%.
Still for that read-out and setting: the result for `COC(=O)C1=C(C)N(Cc2ccccc2)C(=NCc2cccc(Cl)c2)N[C@H]1c1ccccc1` reads 101%; that for `COC(=O)c1ccc(Nc2cc(C)nc3ccc(C)cc23)cc1`, 100%; that for `OCCN1CCN(C2CCC(c3ccc(F)cc3)c3ccc(F)cc32)CC1` (stereo not given), 101%.
